Assay outcomes as filed in PubChem BioAssay.
Compounds with a hit are over-represented: about 3.4% of the library has one in this group of screens.
GBA mod = Glucocerebrosidase; Lysosomal acid glucosylceramidase (Homo sapiens), P04062; hit rate 1.1% among 48,000; Potency, µM; purified enzyme, resorufin glucoside fluorescence (screen aimed at inhibitors), 20 min; AID 360, 2006; in the data active means potency below about 15 µM; inconclusive means mostly about 16 µM to 33 µM;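 further: the screen sought inhibitors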
Target sequence (P04062 whole entry, looked up): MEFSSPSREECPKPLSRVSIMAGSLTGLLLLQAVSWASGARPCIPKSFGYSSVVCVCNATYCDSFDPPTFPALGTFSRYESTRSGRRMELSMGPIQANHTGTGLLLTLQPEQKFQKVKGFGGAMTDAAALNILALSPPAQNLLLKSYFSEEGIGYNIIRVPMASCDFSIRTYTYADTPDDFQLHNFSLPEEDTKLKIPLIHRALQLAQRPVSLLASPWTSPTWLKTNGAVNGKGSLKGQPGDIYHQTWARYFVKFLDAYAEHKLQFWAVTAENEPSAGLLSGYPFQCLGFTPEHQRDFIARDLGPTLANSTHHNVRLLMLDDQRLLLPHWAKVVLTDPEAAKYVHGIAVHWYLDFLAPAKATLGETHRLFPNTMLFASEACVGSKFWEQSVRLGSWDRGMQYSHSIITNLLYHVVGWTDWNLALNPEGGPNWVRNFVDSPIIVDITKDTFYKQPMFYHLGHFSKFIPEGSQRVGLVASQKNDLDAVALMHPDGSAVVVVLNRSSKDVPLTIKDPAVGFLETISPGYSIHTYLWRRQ
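Compounds titrated against 0.2 nM normal enzyme, 30 uM resorufin beta-D-glucopyranoside substrate, citrate/phosphate buffer with taurocholate and tween-20, pH 5.9. Reaction ran 20 min at room temperature; fluorescence (Ex 548/Em 600) gave AC50.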
Bst PK mod = Pyruvate Kinase; purified pyruvate kinase, luminescence ATP production; ribose 5-phosphate activator present at AC10; Potency, µM; hit rate 1.2% among 51,000; AID 361, 2006; in the data active means potency below about 11 µM; inconclusive means mostly about 12 µM to 25 µM;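 the screen sought inhibitors and activators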;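 further: scaled between full activation by ribose 5 phosphate and full inhibition by luteolin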
FLuc inh = qHTS Assay for Inhibitors of Firefly Luciferase. hit rate 2.2% among 72,000. Potency, µM (doses to about 57.1 µM), inactives show top-dose activity change, negative = inhibition, hits mostly inhibitors. purified firefly luciferase, luminescence, 8 min. AID 411, 2009; active means well fitted inhibition curve with a large enough effect; inconclusive means small, poorly fitted or top-dose-only effect; further: on the % scale 0 is the no-effect control and ±100 the full control effect; nearly all actives have a fitted effect of over 40% in size
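Titration-based qHTS; buffer 50 mM imidazole pH 7.2, 50 mM KCl, 7 mM MgCl2, 10 uM ATP, 0.01% Tween 20, 0.05% BSA; luciferase/luciferin detector mix added after compound; 8 min, ambient; luminescence.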
* marks the source's active call; other numbers are inactive results; i = inactive; ? = inconclusive; . = not tested or not shown; [ ] = remark or other dose. Potency means the concentration at half of the fitted maximal effect.

SMILES	GBA mod	Bst PK mod	FLuc inh
Cc1ccsc1/C=C\C1=NCCCN1C	.	.	-3%[25.5 µM]
O=C(Nc1nc(-c2ccccc2)cs1)C1CCCO1 (stereo not drawn)	>77	>11	-24%
Cc1nc2cc3nc(C)sc3cc2s1	>77	i	16µM*
CCOc1ccc2c(ccc(/C=C\c3cc(C)c4cccnc4c3O)[n+]2C)c1	.	.	-11%[11.4 µM]
O=C(c1ccccc1)c1cccc(NC(=O)c2ccco2)c1	.	.	-21%
O=C(COC(=O)c1cnccn1)c1ccc(Br)cc1	.	.	-22%
CNc1ccccc1-c1nc2ccccc2n(C)c1=O	.	>26	1%[25.5 µM]
CC[C@@H]1OC(=O)[C@@H](C)[C@H](O[C@@H]2C[C@@](C)(OC)[C@@H](O)[C@H](C)O2)[C@H](C)[C@H](O[C@@H]2O[C@@H](C)C[C@@H](N(C)C)[C@H]2O)[C@@](C)(O)C[C@H](C)C(=O)[C@@H](C)[C@H](O)[C@@]1(C)O	.	.	0%[11.4 µM]
Cc1ccc(-c2nc3ncccc3o2)cc1NC(=O)c1cc2ccccc2o1	.	.	-1%
c1cnc2c(OCc3nc4ccccc4[nH]3)cccc2c1	>77	.	20µM*
COc1ccc(Nc2cc(C(=O)NCCCN3CCN(C)CC3)c3ccccc3n2)c(OC)c1	>77	.	-20%
O=C1c2oc3ccccc3c(=O)c2C(c2cccnc2)N1Cc1ccco1 (stereo not drawn)	?	>57	3.2µM*
O=C(CC(SCCO)c1ccc(F)cc1)c1ccco1 (stereo not drawn)	>77	>57	-3%
COc1ccc(-c2nc3cnc(N4CCN(C)CC4)nc3n(Cc3ccc(F)cc3)c2=O)cc1	.	.	0%[11.4 µM]
N#CCCn1c(=O)c(-c2cc(F)cc(F)c2)nc2cnc(Oc3cccc(Cl)c3)nc21	.	.	1%[11.4 µM]
COc1ccccc1CNc1ncnc2ccc(-c3cccc(NS(C)(=O)=O)c3)cc12	.	.	1%[2.29 µM]
COc1ccc(-c2nc3cnc(N4CCNCC4)nc3n(Cc3cccs3)c2=O)cc1	.	.	1%[11.4 µM]
CCN1CCN(c2ccc(NC(=O)COc3ccccc3Cl)cc2)CC1	15*	>57	-4%
CNc1nc(-c2ccc(C(=O)N(C)C)cc2)nc2ccccc12	.	.	-2%[2.29 µM]
O=C(CCN1CCC(c2ccccc2)C1)c1cccs1 (stereo not drawn)	>77	>57	-2%
O=S(=O)(c1cccs1)N1CCN(Cc2nc3ccccc3s2)CC1	i	>57	-9%
O=C1C2C3C=CC(C3)C2C(=O)N1CNc1ccc(O)cc1 (stereo not drawn)	12*	i	-10%
O=C(O)CC(CC(=O)O)C(=O)O	.	.	1%[11.4 µM]
COc1cc(NC(=O)CN2c3cccc4cccc(c34)S2(=O)=O)cc(OC)c1OC	>77	0.81*	7%
O=C(OCC(=O)N1CCc2ccccc21)c1cccnc1	>77	>57	-6%
SMILES	GBA mod	Bst PK mod	FLuc inh
COc1cc(C2c3c(oc4ccc(Cl)cc4c3=O)C(=O)N2Cc2ccco2)cc(OC)c1OC (stereo not drawn)	>77	>57	4%
CC(=O)Nc1ccc(-c2cc3ccccc3o2)cc1	.	?	4µM*
C[C@@]1(CCOCc2ccccc2)NC(=O)NC1=O	.	.	0%[11.4 µM]
Nc1ccccc1-c1nc2ccccc2[nH]1	>77	.	?
CCCCC[C@H](CC(=O)NO)C(=O)N[C@@H](C(=O)N1CCC[C@H]1CO)C(C)C	.	.	-2%
O=c1c(-c2ccc(F)cc2)nc2cnc(Oc3cccc(Cl)c3)nc2n1C[C@H]1CCCO1	.	.	-1%[11.4 µM]
COc1ccc(CNc2ccnc(-c3c(C)noc3C)n2)c(OC)c1	.	.	0%[2.29 µM]
CCNc1ncc2nc(-c3ccccc3)c(=O)n(CCOC)c2n1	.	.	0%[11.4 µM]
CN(C)c1ccc(-c2noc(-c3ccccc3O)n2)cc1	>77	i	1µM*
COCCNC(=O)c1csc2c1CCCC2	>77	>57	-1%
CCc1nnc2c3cnn(-c4ccc(C)c(C)c4)c3ncn12	0.21*	>57	1%
Cn1nc(-c2ccccc2)c2nc3ccccc3nc21	.	8*	0%
O=c1[nH]c(SCc2cccc([N+](=O)[O-])c2)nc2nc[nH]c12	.	.	3%[11.4 µM]
NC(=O)C1CCN(C(=O)Nc2ccccc2)CC1	.	>57	.
Cc1nc2cnc(Oc3cccc(Cl)c3)nc2n(C[C@H]2CCCO2)c1=O	.	.	1%[11.4 µM]
CC(C)Nc1ncnc2c1cnn2-c1ccccc1	.	.	7.9µM*
CNC(=O)[C@@H]1O[C@@H](n2cnc3c(NCc4cccc(I)c4)ncnc32)[C@H](O)[C@@H]1O	.	.	3%
Cn1c(=O)n(CCc2ccccc2)c(=O)c2c1nc1n2CCCN1CCc1ccccc1	9*	>57	-1%
COc1ccc(NC(=O)c2cc3ccccc3o2)cc1	.	.	6.3µM*
COc1ccc(-c2cc(C(=O)Nc3ccccc3SC)no2)cc1OC	>77	>57	0%
O=C(Nc1nnc(Cc2ccccc2)s1)c1cccs1	>77	>57	-18%
COc1ccc(-c2coc3ccc(O[C@@H]4O[C@@H](COC(C)=O)[C@@H](OC(C)=O)[C@@H](OC(C)=O)[C@H]4OC(C)=O)c(OC(C)=O)c3c2=O)cc1	.	.	1%[11.4 µM]
CC(=O)N1CCC[C@@]2(CCN(C(=O)Nc3ccccc3)C2)C1	.	.	1%[11.4 µM]
Cc1cc(C)n(-c2ccc(C(=O)Nc3sccc3C(N)=O)cc2)n1	15*	i	-29%
Cc1ccc(-n2ncc3c(=O)n(CC#N)cnc32)cc1C	>77	>57	-3%
SMILES	GBA mod	Bst PK mod	FLuc inh
COc1ccccc1-n1cc(C(=O)NCC(=O)N2CCN(c3ccccc3)CC2)c2ccccc2c1=O	>77	3.7*	2µM*
Cc1ccc(Nc2cccccc2=O)cc1	>77	i	25µM*
CCOC(=O)CCCN	.	.	0%[11.4 µM]
COc1ccccc1OCc1nc2ccccc2[nH]1	>77	.	?
N#CCc1nc(CSc2nc3ccccc3o2)cs1	>77	>57	-10%
O=c1c2ccccc2[nH]c(=S)n1C1CCCCC1	14*	>57	0%
CS(=O)(=O)N1CCN(C(=O)c2ccc(-c3ccccc3)cc2)CC1	.	.	2%
O=C(c1ccccc1-c1nc(-c2ccc(Cl)cc2)no1)N1CCCC1	>77	i	-22%
COc1cc2c(cc1OC)C(CCN)=NCC2	.	.	4%[11.4 µM]
COc1cccc2cc(-c3cn4cccc(C)c4n3)c(=O)oc12	>77	>57	-7%
Brc1ccc(-c2cn3cccnc3n2)cc1	>77	5.9*	?
CC(C)(C)NC(=O)Nc1ccc2nccnc2c1	.	.	16µM*
CN1CCN(C(=O)c2ccccc2-c2nc(-c3ccc(Cl)cc3)no2)CC1	?	?	1%
COC(=O)C/C=C\[C@@H](C)[C@@H](/C=N\O[C@@H](C)c1cc(-c2c(C)cc(C)cc2C)no1)NS(=O)(=O)c1ccc(C)cc1	.	.	0%[11.4 µM]
CCOC(=O)c1sc2nc3c(cc2c1N)COC(C)(C)C3	>77	i	20µM*
C=CC[C@@H]1C=C[C@@H](O/N=C2/C[C@@H](O)[C@@H](O)[C@@H]3[C@@H]4C(=O)N(CC)C(=O)[C@H]4CC[C@@H]23)[C@@H](CO)O1	.	.	1%[11.4 µM]
COc1cccc(Cn2c(=O)c(-c3ccc(Cl)cc3)nc3cncnc32)c1	.	.	-1%[11.4 µM]
Cc1cn(CC[C@H](N)C(=O)O)c(=O)[nH]c1=O	.	.	2%[11.4 µM]
COc1ccc(-n2c(C)cc(C(=O)Cn3nnc4ccccc4c3=O)c2C)cc1	>77	>57	-27%
NNC(=O)c1ccc(OCc2nc3ccccc3[nH]2)cc1	.	.	-4%[11.4 µM]
CN(CC(=O)NC1CCCCCCC1)S(=O)(=O)c1cccc2cccnc12	.	.	3%
COCCn1c(=O)c(C)nc2cnc(Nc3ccccc3)nc21	.	.	1%[11.4 µM]
